Screening results from PubChem.
The list is not random: actives were taken first. Their share in the collection is about 1.7%.
MRP-1 activ – activators of MRP-1. H69AR cells + doxorubicin, viability rescue, CellTiter-Glo. viability increase, % at 10 µM. 140,000 tested, 0.61% active;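 active = viability gain under doxorubicin at or above a set limit, the compound median plus 3 SD, cut at about 4.7% in these data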;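 also: MRP-1 overexpressing cells given doxorubicin 25 µM after compound pretreatment; 18-22 h compound pretreatment then 72 h with doxorubicin before readout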
S1P2 blocker – antagonists of human S1P2 receptor. O95136. cell-based S1P2 antagonist assay, inhibition at 5 uM. inhibition, % at 5 µM. 97,000 tested, 0.21% active; in the data active = inhibition above about 45%;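 also: CRE beta-lactamase reporter cells expressing human S1P2 stimulated with S1P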
Target sequence (O95136 whole entry, looked up): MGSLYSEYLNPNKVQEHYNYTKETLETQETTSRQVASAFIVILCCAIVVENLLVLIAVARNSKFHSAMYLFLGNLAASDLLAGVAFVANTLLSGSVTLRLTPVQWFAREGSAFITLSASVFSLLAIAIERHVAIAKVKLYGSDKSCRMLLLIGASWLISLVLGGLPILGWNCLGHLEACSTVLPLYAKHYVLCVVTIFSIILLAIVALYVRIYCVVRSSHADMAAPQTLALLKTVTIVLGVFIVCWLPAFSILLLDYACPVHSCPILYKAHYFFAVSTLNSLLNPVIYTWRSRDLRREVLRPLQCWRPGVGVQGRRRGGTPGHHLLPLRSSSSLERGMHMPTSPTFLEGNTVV
MRP resist rev – MRP-mediated drug resistance reversal; 85,000 tested, 0.04% active; differential viability (reversal), % at 10 µM; H69AR cells + 2 uM doxorubicin, CellTiter-Glo, 72 h;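 active = viability drop by adding the cancer drug above about 55%, with treated viability meeting a 40% cutoff, limit read from the data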;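 also: larger differential means the compound sensitizes cells more to doxorubicin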
S1P2 ag – agonists of human S1P2 receptor | activation, % at 4.5 µM | S1P2-expressing cell line, agonist reporter read-out | AID 729 | 97,000 tested, 0.46% active | O95136; in the data active = activation above about 16%
GALR2 agonist – activates the human galanin receptor 2; activation, % (no concentration beside the values); O43603; 140,000 tested, 0.48% active; GALR2-expressing cells, agonist activation read-out; in the data active = activation above about 5%, passing the limit was not always enough
Target sequence (O43603 whole entry, looked up): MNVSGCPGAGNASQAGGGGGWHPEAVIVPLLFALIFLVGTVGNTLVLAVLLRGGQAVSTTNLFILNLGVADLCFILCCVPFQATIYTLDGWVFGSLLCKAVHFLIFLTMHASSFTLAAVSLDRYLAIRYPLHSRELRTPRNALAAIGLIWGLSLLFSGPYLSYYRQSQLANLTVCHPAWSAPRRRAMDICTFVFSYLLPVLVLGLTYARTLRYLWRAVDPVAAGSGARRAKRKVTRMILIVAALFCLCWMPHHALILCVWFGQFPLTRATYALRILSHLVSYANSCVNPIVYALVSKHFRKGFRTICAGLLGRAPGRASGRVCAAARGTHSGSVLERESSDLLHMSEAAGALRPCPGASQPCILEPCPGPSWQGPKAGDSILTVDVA
GALR2 blocker – blocks the human galanin receptor 2; 140,000 tested, 0.39% active; GALR2-expressing cells, antagonist mode; AID 828; O43603; inhibition, % at 4 µM; in the data active = inhibition above about 27%;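 also: cells stimulated with galanin 1-16 at roughly its EC80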
Of the large screens only hits and unclear results are named; the others gave an inactive call.

O=C(COC(=O)Cn1cnc2ccccc2c1=O)Nc1cc(Cl)ccc1[N+](=O)[O-]	none (no result: S1P2 blocker, MRP resist rev, S1P2 ag)
COc1cc(NC(=O)C2CCCCC2)c(OC)cc1NC(=O)c1ccco1	none
O=C(O)c1ccc(N/N=C/c2ccc(F)c(F)c2)cc1	MRP-1 activ 7.3 (no result: S1P2 blocker, MRP resist rev, S1P2 ag)
COc1ccc(-n2ccc(-c3nn(-c4cccc(C(F)(F)F)c4)ccc3=O)n2)cc1	S1P2 ag 18.1 (no result: MRP resist rev)
COc1ccc(NC(=O)CCCC2CCCCC2)cc1S(=O)(=O)N1CCCCC1	MRP-1 activ 5.7 (no result: S1P2 blocker, MRP resist rev, S1P2 ag)
Cc1ccccc1CSc1nc(-c2ccccc2)cc(=O)[nH]1	none (no result: S1P2 blocker, MRP resist rev, S1P2 ag)
Cc1ccc(S(=O)(=O)Cn2nnnc2C(c2ccccc2)N2CCN(c3ncccn3)CC2)cc1 (configuration not stated)	none
CC1=C(C(=O)OC(C)(C)C)C(c2cccs2)NC(=O)N1 (configuration not stated)	none (no result: S1P2 blocker, MRP resist rev, S1P2 ag)
CC(NC(=O)C1(c2cccs2)CCOCC1)c1ccccc1 (configuration not stated)	none (no result: S1P2 blocker, MRP resist rev, S1P2 ag)
CC(=O)n1cc(Nc2ccccc2C(=O)O)c2ccccc21	none
COc1ccc(-c2cc(-c3ccc(C)cc3)nc(SCc3nnc(-c4ccccc4)o3)c2C#N)cc1OC	none (no result: S1P2 blocker, MRP resist rev, S1P2 ag)
COC(=O)c1ccc(N2CCN(S(=O)(=O)c3ccc(C)cc3)CC2)c([N+](=O)[O-])c1	none (no result: MRP resist rev)
Cc1ccc(NC(=O)C2(NC(=O)c3ccccn3)CCCCC2)cc1Br	none (no result: S1P2 blocker, MRP resist rev, S1P2 ag)
CCOP(=O)(OCC)C(NC(=O)Nc1ccc(Cl)cc1)C(=O)N(CC)CC (configuration not stated)	MRP-1 activ 8.9 (no result: S1P2 blocker, MRP resist rev, S1P2 ag)
O=c1c(-c2nc3ccccc3s2)cccn1Cc1ccccc1	S1P2 ag 63, GALR2 agonist 31 (no result: MRP resist rev)
Cn1ccnc1-c1nc2ccccc2[nH]c1=O	MRP resist rev 82
CCCCCCCCCCCCCCCC[n+]1cccc2ccccc21	none (no result: S1P2 blocker, MRP resist rev, S1P2 ag)
Cc1ccc(NCC(=O)NNC2=NCCC2)c(C)c1	none (no result: S1P2 blocker, MRP resist rev, S1P2 ag)
COC(=O)[C@@H]1C[C@]2(OC(=O)c3ccccc3)C=CC(=O)C[C@@H]2N1C(=O)OCc1ccccc1	GALR2 blocker 28.0 (no result: S1P2 blocker, MRP resist rev, S1P2 ag)
Cc1cc(NC(=O)COC(=O)c2oc3c(ccc4ccccc43)c2C)no1	GALR2 agonist 5.1 (no result: S1P2 blocker, MRP resist rev, S1P2 ag)
COc1ccc(/C=C/C(=O)Nc2sc3c(c2C(=O)NCc2cccnc2)CCCC3)cc1	none (no result: MRP resist rev)
COc1ccccc1C(=O)Nc1ccccc1C(=O)N1CCCC1	none
C=CCSc1cc(C)nc2c(-c3ccc(Cl)cc3)c(C)nn12	S1P2 ag 23.0
CC(SC1=NCCS1)C(=O)Nc1nnc(-c2ccc(Br)cc2)s1 (configuration not stated)	MRP-1 activ 5.8
CCOC(=O)Cc1csc(NC(=O)c2c(-c3ccccc3)noc2C)n1	MRP-1 activ 4.9
Cc1ccc(C2=CC(C)(c3ccc(C)cc3)Nc3nc(C(F)(F)F)nn32)cc1 (configuration not stated)	MRP-1 activ 6.0 (no result: S1P2 blocker, MRP resist rev, S1P2 ag)
O=c1cc(-c2ccccc2Cl)oc2c([N+](=O)[O-])c(O)cc(O)c12	MRP-1 activ 6.5 (no result: S1P2 blocker, MRP resist rev, S1P2 ag)
Cc1ccc(-c2nnc(SCC(=O)NC3CCS(=O)(=O)C3)nc2-c2ccc(C)cc2)cc1 (configuration not stated)	none (no result: S1P2 blocker, MRP resist rev, S1P2 ag)
CCC1SC2=NC(C)=C(C(=O)OC)C(c3ccc(C(=O)OC)cc3)N2C1=O (configuration not stated)	MRP-1 activ 4.9
CCOC(=O)C1C(=O)CC(C)(O)C(C(=O)OCC)C1c1ccccc1 (configuration not stated)	S1P2 blocker 107.7
Cc1cc(C)c(S(C)(=O)=O)c(Sc2ccc(Cl)cc2)n1	MRP-1 activ 5.4 (no result: MRP resist rev)
CC(C)(C)n1ncc(Oc2ccc(Oc3cnn(C(C)(C)C)c(=O)c3Cl)cc2)c(Cl)c1=O	none (no result: MRP-1 activ)
O=S(=O)(NCC(c1ccco1)N1CCOCC1)c1ccc(Cl)cc1 (configuration not stated)	none (no result: S1P2 blocker, MRP resist rev, S1P2 ag)
CCc1nnc(NC(=O)c2ccc(S(=O)(=O)NCC(C)C)cc2)s1	MRP-1 activ 9.6 (no result: MRP resist rev)
COc1ccccc1NC(=O)c1nn(-c2cccc(C(F)(F)F)c2)ccc1=O	none (no result: MRP resist rev)
CC1CN(C2CCN(S(=O)(=O)c3ccccc3)CC2)CC(C)O1 (configuration not stated)	none
Cc1ccccc1NC(=O)CC1SC(=O)N(c2ccccc2)C1=O (configuration not stated)	MRP-1 activ 5.4
CCOC(=O)CS(=O)(=O)c1nc(-c2ccccc2)cc(C(F)(F)F)n1	GALR2 blocker 59
O=C(N/N=C/C(Br)=C\c1ccccc1)c1ccc2nc[nH]c2c1	none (no result: S1P2 blocker, MRP resist rev, S1P2 ag)
O=C(NCc1ccc(F)cc1)c1noc2c1CCCC2	MRP-1 activ 4.9
CCN(CC)c1ccc2cc(C(=O)Nc3ccccn3)c(=O)oc2c1	GALR2 agonist 19 (no result: S1P2 blocker, S1P2 ag)
Cc1ccccc1-c1cc(C(=O)Nc2sc(C)c(C)c2C(N)=O)c2ccccc2n1	S1P2 ag 17 (no result: MRP resist rev)
CCN(CC)c1ccc2cc(C=O)c(=O)oc2c1	none
COC(=O)c1ccc(NC(=O)C(=O)N2CCN(C(=S)Nc3cccc(OC)c3)CC2)cc1	MRP-1 activ 6.2 (no result: S1P2 blocker, MRP resist rev, S1P2 ag)
CN1CCN(c2nc(-c3ccccn3)nc3ccccc23)CC1	MRP resist rev 68
COc1ccc(CNC(=O)COC(=O)CCCOc2ccc(Cl)cc2Cl)cc1	MRP-1 activ 4.9 (no result: S1P2 blocker, MRP resist rev, S1P2 ag)
CC(C)c1ccc(NC(=O)COc2nncc3ccccc23)cc1	none (no result: S1P2 blocker, MRP resist rev, S1P2 ag)
O=C(CCCOc1ccccc1)NC1CCCc2ccccc21 (configuration not stated)	none (no result: S1P2 blocker, MRP resist rev, S1P2 ag)
COc1cccc(-c2cc(C(=O)Nc3cc(C)on3)no2)c1	GALR2 agonist 6.2
O=C1c2cccc3cccc(c23)C(=O)N1CCN1CCN(CC(O)COc2ccccc2)CC1 (configuration not stated)	MRP-1 activ 5.0 (no result: S1P2 blocker, MRP resist rev, S1P2 ag)
COc1ccc(Nc2cc(C(=O)NCCCN3CCN(C)CC3)c3ccccc3n2)cc1	none
COC(=O)C1=C(C)N=C2SCCC(=O)N2C1c1ccc(C(=O)OC)cc1 (configuration not stated)	none
CC(NC(=S)NCCc1ccccc1)C(c1cccs1)N1CCN(Cc2ccccc2)CC1 (configuration not stated)	none (no result: S1P2 blocker, MRP resist rev, S1P2 ag)
Cc1sc2ncnc(NCc3ccco3)c2c1C	none
CC1(c2ccc(OCC#N)cc2)C=C(c2ccc(OCC#N)cc2)n2nc(C(F)(F)F)nc2N1 (configuration not stated)	none (no result: S1P2 blocker, MRP resist rev, S1P2 ag)
CCCCCCCCC[n+]1cccc2c3ccccc3ccc21	S1P2 blocker 48 (no result: MRP resist rev)
CCc1nnc(NC(=O)[C@@H](NC(=O)c2cccc(S(=O)(=O)N(CC)CC)c2)C(C)C)s1	MRP-1 activ 5.2 (no result: MRP resist rev)
CC(=O)Nc1ccc(S(=O)(=O)N(C)CC(=O)OCC(=O)Nc2cccnc2Cl)cc1	none (no result: S1P2 blocker, MRP resist rev, S1P2 ag)
COc1ccccc1Oc1cc(-n2nc(C)cc2C)ncn1	none (no result: S1P2 blocker, MRP resist rev, S1P2 ag)
O=c1c(-c2nnc(SCc3ccc(Cl)cc3)o2)cccn1Cc1ccccc1	MRP-1 activ 5.4 (no result: MRP resist rev)
Cc1ccc(S(=O)(=O)N2CCN(c3nc(C)c4c(c3C#N)CC(C)(C)OC4)CC2)cc1	MRP-1 activ 6.1 (no result: S1P2 blocker, MRP resist rev, S1P2 ag)
